A3A deaminase: APOBEC3A ssDNA deaminase inhibitors, primary screen, selectivity assay for APOBEC3G inhibitor project, biochemical, FAM/TAMRA oligo cleavage fluorescence. recombinant A3A, FAM/TAMRA ssDNA deamination fluorescence. inhibition, % at 20 µM. actives 0.41% (n = 330,000). AID 493011, 2011;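 active = at least 40% inhibition at 20 µM here, with at most 30% in a related deaminase screen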;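 also: plate controls were A3A with DMSO for no effect and wells lacking A3A enzyme for full effect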
Target sequence (P31941 whole entry, looked up): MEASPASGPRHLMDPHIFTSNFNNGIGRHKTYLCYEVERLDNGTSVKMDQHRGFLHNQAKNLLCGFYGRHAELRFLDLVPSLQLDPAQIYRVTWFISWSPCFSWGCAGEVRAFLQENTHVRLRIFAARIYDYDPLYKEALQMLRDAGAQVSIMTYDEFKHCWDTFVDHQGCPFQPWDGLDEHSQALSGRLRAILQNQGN
PABP1 MLLE inh: inhibitors of PABP1 MLLE–PAM2 peptide binding, primary screen, biochemical, fluorescence polarization, FITC-PAM2, GST-MLLE. inhibition, % at 20 µM. actives 0.36% (n = 360,000); in the data active = inhibition above about 35%, passing the limit was not always enough;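 also: plate controls were DMSO wells with GST-MLLE for no effect and wells lacking GST-MLLE protein for full effect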
PABP FP inh: PABP poly(A) RNA binding inhibitors, primary screen, biochemical, fluorescence polarization, uHTS; Polyadenylate-binding protein 1 (Homo sapiens), P11940; calls only at 35 µM; actives 1% (n = 290,000);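 also: calls also rest on retests at 20 µM and on dose response follow-up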
A3G deaminase: APOBEC3G DNA deaminase inhibitors, primary screen, biochemical, fluorescence, single-stranded DNA substrate, uHTS; actives 0.28% (n = 330,000); recombinant A3G, ssDNA deamination FAM/TAMRA fluorescence; inhibition, % at 20 µM; DNA dC->dU-editing enzyme APOBEC-3G (Homo sapiens), Q9HC16;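 active = inhibition of at least 40% at 20 µM, with no more than 30% in the related APOBEC3A deaminase screen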;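 also: plate controls were DMSO wells with A3G for no effect and wells lacking A3G enzyme for full effect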
eIF4H FP inh: human eIF4H binding inhibitors, primary screen, translation initiation inhibitor project, biochemical, uHTS, fluorescence polarization; actives 0.94% (n = 290,000); inhibition, % at 35 µM; eIF4H fluorescence polarization binding assay; AID 2012, 2009; Eukaryotic translation initiation factor 4H (Homo sapiens), Q15056;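 also: calls also rest on retests at 20 µM and on dose response follow-up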
PHOSPHO1 inh: PubChem AID 1565; Phosphoethanolamine/phosphocholine phosphatase (Homo sapiens), Q8TCT1; recombinant PHOSPHO1, absorbance phosphatase assay; inhibition, % at 13.3 µM; actives 1.1% (n = 290,000); in the data active = inhibition above about 60%
The depositor's hits bear a star; i = inactive; ? = inconclusive; · = no result shown; + = active, no number. Hits are enriched below; roughly 2.6% of the tested compounds scored in any of these assays. Unless noted, no rule for the calls is given here.

SMILES	A3A deaminase	PABP1 MLLE inh	PABP FP inh	A3G deaminase	eIF4H FP inh	PHOSPHO1 inh
CCC1OC2(C)OC(=N)C1(C#N)C(C#N)(C#N)C2c1ccccc1 (stereo not given)	-3	23	i	-6	?	0
Cc1ccc(NC(=O)CSC(C)C(=O)OCc2cc(=O)oc3cc(O)ccc23)cc1 (stereo not given)	·	1	·	·	·	·
Cc1cccc(CSc2ccc(-c3ccco3)nn2)c1	-2	17	+	-4	52*	-1
Cc1cc(C(C)(C)C)cc(C)c1Cn1c2[n+](c3ccc(C(F)(F)F)cc31)CCCCC2	59	-104	i	31	-13	-123
COC(=O)c1cccc(-n2sc3ccccc3c2=O)c1	-1	28	·	78*	·	·
Brc1ccc(-c2cn3c(n2)SCC3)cc1	-4	-5	i	-6	0	33
CCCC(=O)NCCCc1nc2ccccc2n1CC	0	8	i	2	0	-9
Cc1nnc2sc(SCC(=O)N3CCC(C)CC3)nn2c1=O	3	16	i	3	-3	66*
CCc1cc(-c2n[nH]c(=S)n2-c2cccc(C)c2)cs1	-7	-2	i	10	-4	92*
CCc1nc2ccc(C(=O)N3CCN(C(C)=O)CC3)cn2c1N(CC)C(=O)NCCc1ccccc1	·	2	·	·	·	·
CC(=O)c1c(NC(=O)c2ccccc2)[nH]c(-c2ccccc2)nc1=S	-10	39*	i	-9	0	-15
Cc1cc(C)n2nc3nc4c(cc3c2n1)CCCC4	-4	123	i	-3	32	98*
COc1cc(/C=N\Nc2ccc([N+](=O)[O-])cc2)ccc1OCC(=O)Nc1ccc(C)c(C)c1	·	7	+	·	?	-22
CCOc1cc(C(N)=O)cc(Br)c1OC	-1	14	i	-6	8.5*	-3
COc1ccc(N(CC(=O)NCc2ccco2)C(=O)CCC(=O)Nc2nccs2)c(OC)c1	-1	-1	i	-2	-10	19
CCCn1c(SCC(=O)c2cc(C)ccc2C)n[nH]c1=O	-4	-41	i	-4	-9	94*
COC(=O)[C@@]12CCCCN1[C@H](c1ccc(-c3ccc4c(c3)OCO4)cc1)[C@H]1C(=O)N(C)C(=O)[C@H]12	-2	0	·	-5	·	·
CCC(CC)Nc1ccc(C(CC(N)=O)NC(=O)Cc2cccc3ccccc23)cc1[N+](=O)[O-] (stereo not given)	-1	-44	+	-8	78	-7
CC(=O)C[C@H](O)CC(=O)[C@@H]1OC(=O)CCCCCCc2ccccc21	3	8	·	-1	·	·
O=C(CSc1ncccc1-c1nc2ccccc2[nH]1)NCc1ccco1	7	-6	i	0	12	61*
O=C(O)c1cc(-c2cc(C(=O)O)c3ccccc3n2)nc2ccccc12	·	·	i	·	-3	34
CCCCN1C(=O)N(c2ccccc2Cl)C(C)(O)CC1(C)C (stereo not given)	0	0	i	-3	-4	2
COc1ccc(NC(=O)C2CCN(S(=O)(=O)c3cccnc3)CC2)cc1Cl	0	22	i	-3	-1	70*
CC(C)Cn1c(-c2ccccc2)nc(=S)c2c1CCCC2	3	36	i	2	4	-20
CC(=O)N/C(=C\c1ccc(F)cc1)C(=O)N(C)C	2	1	i	0	-1	-5
SMILES	A3A deaminase	PABP1 MLLE inh	PABP FP inh	A3G deaminase	eIF4H FP inh	PHOSPHO1 inh
CCN(CC)CCNC(=O)c1ccc(NC(=O)c2cc(-c3ccco3)nc3ccccc23)cc1	33	-21	i	13	72	10
CC(C)N1CCC(C)(C(=O)Nc2ccc(-n3cccc3)cc2)C1 (stereo not given)	·	-18	·	·	·	·
CC1CCC(NC(=O)CCS(=O)(=O)c2ccc3c(c2)CCN3C(=O)C2CC2)CC1 (stereo not given)	3	9	i	1	-4	14
O=C(Nc1ccccc1C(=O)Nc1ccccc1C(=O)O)c1ccccc1	2	7	i	14	3	23
COc1ccc(C(=O)CCN2CCCC(C)C2)cc1 (stereo not given)	3	41*	i	0	-16	22
Cc1cc2c(cc3c(=O)n(CC(=O)NCCCN4CC(C)CC(C)C4)ncn32)s1 (stereo not given)	-3	7	i	-5	1	69*
Cn1c(SCc2c(F)cccc2Cl)nc2c(c1=O)SCC2	-1	15	i	-10	-6	38
Cc1cc(NS(=O)(=O)c2ccc(NC(=S)NC(=O)c3cccc(S(=O)(=O)N(C)C)c3)cc2)no1	-3	30	i	-13	-9	-77
CCOc1ccc(/C=N/NC(=O)c2cc(-c3ccco3)nc3ccccc23)cc1	-1	5	i	-3	59	-4
CCOc1ccc(CC(=O)N2CCN=C2SC)cc1	1	-3	+	-2	-5	17
CCC(O)CNC(=O)CCc1nnc(C2(c3ccc(Cl)cc3)CCC2)o1 (stereo not given)	2	-3	i	-5	-5	60*
CC(C)OC(=O)CC(=O)CSc1nc(-c2ccc(F)cc2)cc(-c2ccccc2)c1C#N	-4	20	+	-8	88*	-8
CC(C)Cc1cc(C(=O)Nc2ccc(F)cc2F)no1	2	-12	i	0	1	10
CCN(CC)Cc1cc(O)c(CN(CC)CC)cc1O	·	74*	i	·	?	30
O=C(O)CC1C(=O)NCCN1Cc1cccs1 (stereo not given)	-1	6	i	-6	7	-1
Nn1c(SCC(=O)Nc2ccccc2F)nnc1-c1cccnc1	2	-66	i	-8	-6	69*
Cc1csc(SCC(=O)NC2CCS(=O)(=O)C2)n1 (stereo not given)	-5	10	·	-5	·	·
N#CC1=C(SCc2ccccc2)NC2=C(C(=O)CCC2)C1c1ccc2c(c1)OCO2 (stereo not given)	4	11	i	-1	-1	93*
NC(=S)N=Nc1c(O)[nH]c2ccc(F)cc12	-2	48*	i	-11	9	1
CCOc1cc2c(C#N)c(N3CCOCC3)nc(N)c2c(N)n1	-4	7	+	-5	73*	-7
O=C(Oc1ccc[nH]c1=O)c1cc([N+](=O)[O-])cc([N+](=O)[O-])c1	4	-5	+	10	50	34

Screens from PubChem BioAssay.
